Activation data for eleven compounds are collected here from PubChem BioAssay (NCATS).

Records with an inconclusive call do not appear. Unmarked numbers belong to inactive results. The call rests on the fitted dose curve; in most records, active means well fitted activation curve with a large enough effect; inconclusive means small, poorly fitted or top-dose-only effect; inactive means no such curve, though single readings can be large or run the other way.

For the test, the target named is Cellular tumor antigen p53 (Homo sapiens) (UniProt P04637). The experiment in a line: Primary qHTS for small molecule compounds that upregulate eGFP-tagged delta133p53alpha (in N-terminal) cells. (AID 2060322).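 Further: cells pre-induced with doxycycline then dosed without doxycycline; series mostly up to about 56 µM; 0% = DMSO vehicle and 100% = reference activator; nearly all actives have a fitted effect of over 75% in size.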 As to conditions: NCI-H358 eGFP-delta133p53alpha fluorescence, 24 h; activation: active compounds read high. An outline of the steps: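 NCI-H358 cells pre-induced 24 h with 10 ng/ml doxycycline for eGFP-delta133p53alpha, plated dox-free and exposed 24 h at 37C to titrated compounds. Fixed, Hoechst-stained; gated GFP peak intensity by laser scanning cytometry, normalized to DMSO (0%) and 57.5 uM 5-azacytidine (100%).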
Sequence of Cellular tumor antigen p53 (Homo sapiens) (P04637 whole entry, looked up): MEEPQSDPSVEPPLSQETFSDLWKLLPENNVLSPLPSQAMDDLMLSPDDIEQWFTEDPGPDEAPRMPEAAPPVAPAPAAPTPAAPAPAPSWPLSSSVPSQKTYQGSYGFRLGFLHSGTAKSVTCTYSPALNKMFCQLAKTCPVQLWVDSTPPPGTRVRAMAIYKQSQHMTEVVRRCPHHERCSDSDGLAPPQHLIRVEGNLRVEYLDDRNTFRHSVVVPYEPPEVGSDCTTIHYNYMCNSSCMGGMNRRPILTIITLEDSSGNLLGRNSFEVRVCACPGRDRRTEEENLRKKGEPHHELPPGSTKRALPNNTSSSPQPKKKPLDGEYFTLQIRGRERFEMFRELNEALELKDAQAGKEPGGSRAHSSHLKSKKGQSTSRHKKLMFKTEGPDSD
(Quantitative high-throughput screening tests each substance at several concentrations.)
On to `C[C@]12CC[C@@H]3c4ccc(O)cc4CC[C@H]3[C@@H]1C[C@@H](O[C@@H]1O[C@H](C(=O)O)[C@@H](O)[C@H](O)[C@H]1O)[C@@H]2O`, for which the activation was -6.33%. Turning to `C=C[C@H]1[C@H](O[C@@H]2O[C@H](CO)[C@@H](O)[C@H](O)[C@H]2O)OC=C(C(=O)OC)[C@H]1CC=O`, the activation was -32.8%.

As for `CCN(CC)CCCCCCNc1cc(OC)cc2c(C)ccnc12`, the activation was -2.86%. Then `CC[C@@H](O)C[C@@H]1C(C)=C[C@@H]2CCCC[C@@H]2[C@@]1(C)C(=O)O`, with -6.87%; and `CCCCc1ccc(NS(=O)(=O)c2ccc(F)cc2)cc1`, with -9.55%.

For `O=C(/C=C/c1ccc(O)cc1)OC[C@H]1O[C@@H](OC(=O)/C=C/c2ccccc2)[C@H](O)[C@@H](O)[C@@H]1O`, the activation is -1.53%.

As to `C[C@]1(OC(=O)/C=C\c2ccc(O)cc2)C[C@@H](O)[C@]2(O)C=CO[C@@H](O[C@@H]3O[C@H](CO)[C@@H](O)[C@H](O)[C@H]3O)C12` (stereo partly specified), the activation is 23.7%. On to `CCC[C@@H]1O[C@@H]2C[C@H]3[C@@H]4CCC5=CC(=O)C=C[C@]5(C)[C@H]4[C@@H](O)C[C@]3(C)[C@]2(C(=O)CO)O1`, for which the activation was 6.33%. Consider `O=C(O)c1ccnc2cc(C(OCC3CCC(F)(F)CC3)c3ccccc3Cl)[nH]c12` (stereo unspecified), for which the activation is 5.67%. For `NC1Nc2ccccc2C1(N)CC1NC(=O)C(Cc2ccccc2)NC(=O)C(Cc2ccccc2)NC1=O` (stereo unspecified), the activation was -3.05%. Take `CN1[C@@H]2CC[C@H]1CC(NC(=O)n1c(=O)[nH]c3ccccc31)C2` (stereo partly specified): the activation is -9.21%.
